Reference: ChEMBL document CHEMBL1157539, “Thousands of chemical starting points for antimalarial lead identification” (Nature, 2010)

Tested on: HepG2
Assay: GSK_TCMDC: Percent inhibition of human HepG2 cell line. Test compounds present at 10uM.
Type: functional

`O=C(Nc1ccc(-c2ccccc2)c(OCCN2CCNCC2)c1)c1ccc(-c2ccc(Cl)cc2)cc1` was tested. Which Inhibition did it give?
Its Inhibition is 92%.

With `CN1CCN(c2ccc(Nc3c(C(N)=O)cnc4cc(-c5ccoc5)ccc34)cc2C(F)(F)F)CC1.Cl` as the compound, how does the Inhibition read?
The Inhibition was 13%.

How did the Inhibition turn out when `Cc1cc(=NN=Cc2ccccc2)c2cc(C(F)(F)F)ccc2[nH]1` was run?
The Inhibition was 30%.

With `COc1cc(Cc2cnc(N)nc2N)ccc1OCc1ccc(-c2ccccc2C#N)cc1` as the compound, how does the Inhibition read?
The Inhibition was 32%.

With `CC1CC(C)CN(CC(O)CNC(=O)Nc2ccc(Br)cc2)C1.O=C(O)C(F)(F)F` (configuration not stated) as the compound, how does the Inhibition read?
The Inhibition was 13%.

With `CC(=O)Nc1ccc(CN2CCN(C(c3ccc(F)cc3)c3ccc(F)cc3)CC2)cc1` as the compound, how does the Inhibition read?
The Inhibition was 4%.

With `CCCCNc1c(C(=O)OCC)c(C)nc2c1[nH]c1ccccc12` as the compound, how does the Inhibition read?
Its Inhibition is 0%.

How did the Inhibition turn out when `CC[C@@H]([C@@H](CC(C)C)C(=O)N[C@@H](CCCCNC(=O)OCc1ccccc1)C(=O)Nc1ccccn1)N(O)C=O` was run?
The Inhibition was 0%.

How did the Inhibition turn out when `FC(F)(F)c1cccc(CNCCCCCNCc2ccc(Cl)cc2)c1` was run?
Its Inhibition is 13%.

Which Inhibition does the source give for `COc1ccc(CN(C)CCCc2ccc(NC(=O)c3cccc4c(=O)c5cccc(F)c5[nH]c34)cc2)cc1OC` here?
Its Inhibition is 100%.

Which Inhibition does the source give for `CC(C)C(=O)NC(c1ccc(Cl)cc1)c1ccc2cccnc2c1O` (configuration not stated) here?
The Inhibition was 53%.

For `CC(=O)c1c(Nc2c(C)cc(C)cc2C)oc(C)cc1=O`, which Inhibition is on record?
The Inhibition was 7%.

Which Inhibition does the source give for `COc1ccccc1CNC(=O)c1ccc(N2CCN(c3ccncc3)CC2)cn1.O=C(O)C(F)(F)F` here?
The Inhibition was 16%.

Which Inhibition does the source give for `Nc1c(Cl)cc(C(O)CNCCCCCOCCc2ccc3occc3c2)cc1Cl` (configuration not stated) here?
The Inhibition was 0%.

With `COc1ccc(Cn2c(N3CCN(S(=O)(=O)c4ccc(OC)cc4)CC3)nc3c2c(=O)n(CC2CC2)c(=O)n3CC2CC2)cc1` as the compound, how does the Inhibition read?
The Inhibition was 0%.

For `CN(C)CCN(C)Cc1ccc(-c2ccc(NC(=O)c3cccc(Cl)c3)cc2)cc1.O=C(O)C(F)(F)F`, which Inhibition is on record?
The Inhibition was 50%.

How did the Inhibition turn out when `COc1cc(Cl)c(C)cc1-n1cc(C(=O)c2cc(Br)ccc2O)cc(C#N)c1=O` was run?
The Inhibition was 3%.

How did the Inhibition turn out when `COc1cc(Nc2ncc3c(C)nc(-c4cccc(Nc5ccc(CN6CCS(=O)(=O)CC6)cc5)c4)n3n2)cc(OC)c1OC` was run?
The Inhibition was 2%.

How did the Inhibition turn out when `COc1cc(C(=O)N2CCN(C(C)C)CC2)ccc1CN(C)CCCCN1CCN(c2cccc(Cl)c2Cl)CC1.Cl` was run?
The Inhibition was 79%.

With `O=C(O)C(F)(F)F.OCCN1CCN(Cc2ccc(-c3ccc(-c4nc5cc(F)ccc5[nH]4)cc3)cc2)CC1` as the compound, how does the Inhibition read?
The Inhibition was 33%.

`COc1ccc2ncc(F)c(CCN3CC(O)C(CNCc4ccc5c(n4)NC(=O)CS5)C3)c2c1.Cl` (configuration not stated) was tested. Which Inhibition did it give?
Its Inhibition is 0%.

Which Inhibition does the source give for `COc1ccc(-c2ccc(NC(=O)c3cccc(Cl)c3)c(F)c2)cc1CNC(C)C.O=C(O)C(F)(F)F` here?
The Inhibition was 19%.

How did the Inhibition turn out when `O=C(Nc1ccc(Cl)cc1)c1ccc(CN2CCCN(Cc3cccc(Cl)c3)CC2)cc1.O=C(O)C(F)(F)F` was run?
The Inhibition was 53%.

Which Inhibition does the source give for `Cc1ccc(Cn2ncc(N3CCNCC3)c(Cl)c2=O)cc1NC(=O)Nc1ccc(-c2ccccc2)cc1.O=C(O)C(F)(F)F` here?
Its Inhibition is 56%.

Which Inhibition does the source give for `COc1cccc(CNC[C@@H](O)[C@H](Cc2ccccc2)NC(=O)c2cc3c4c(c2)c(C(C)C)cn4CCS(=O)(=O)N3C)c1.O=CO` here?
The Inhibition was 21%.

`CN(C)CCCNCc1ccc(-c2ccc(F)c(Cl)c2)o1.Cl` was tested. Which Inhibition did it give?
The Inhibition was 29%.

Which Inhibition does the source give for `CCOc1cc(Cc2cnc(N)nc2N)cc(OCC)c1OCCCCC(=O)OC` here?
The Inhibition was 0%.

For `CN(C)CCC1CCN(CCS(=O)(=O)c2cccc(Nc3ccc(-c4ccsc4)cn3)c2)CC1`, which Inhibition is on record?
Its Inhibition is 49%.

Which Inhibition does the source give for `O=C(/C=C/c1ccc(Cl)c(Cl)c1)NCCCCCN1CCC(NC(=O)Nc2cc(Cl)nc(Cl)c2)CC1` here?
The Inhibition was 4%.

Which Inhibition does the source give for `CCn1c(-c2nonc2N)nc2c(-c3cccc(Cl)c3)ncc(OCCCNCCc3c[nH]cn3)c21.O=C(O)C(F)(F)F` here?
Its Inhibition is 16%.

Which Inhibition does the source give for `O=C(N[C@@H](CC1CCCCC1)C(=O)NCCc1ccc(Cl)c(Cl)c1)c1ccc(O)c(-c2ccc(Cl)c(Cl)c2)c1` here?
Its Inhibition is 0%.

How did the Inhibition turn out when `CC(C)(C)c1cc2cc(Nc3ccnc4cc(-c5nccs5)ccc34)ccc2[nH]1.Cl` was run?
Its Inhibition is 5%.

For `O=C(NCC1CCC(C(=O)NCCc2ccc(Cl)c(Cl)c2)CC1)c1ccc(O)c(-c2ccc(Cl)c(Cl)c2)c1` (configuration not stated), which Inhibition is on record?
Its Inhibition is 0%.

Which Inhibition does the source give for `COc1cccc(-c2cnc(N)c(-c3nc4cc(Cl)c(F)cc4[nH]3)c2)c1` here?
The Inhibition was 37%.

How did the Inhibition turn out when `Cl.OCCNc1nc(Nc2ccc(F)cc2)nc2ccccc12` was run?
Its Inhibition is 10%.

`Cc1cc(Nc2ccnc(-c3ccc(Cl)cc3)n2)ccn1` was tested. Which Inhibition did it give?
Its Inhibition is 6%.

For `CC1CN(c2cnn(C/C=C/c3ccc(NC(=O)c4ccc([N+](=O)[O-])cc4)cc3)c(=O)c2Cl)CC(C)N1.O=C(O)C(F)(F)F` (configuration not stated), which Inhibition is on record?
The Inhibition was 22%.
